This note sets out measurements from PubChem BioAssay (NCI).

SMILES strings stand for the structures. About 79,000 compounds went through this panel and 15% of them were active in at least one assay; those are over-represented in the sample as a whole. Values without a mark were called inactive. Activity calls are given as the source filed them. No stated cut-off is given here; in the data, active means growth inhibition above about 70%; inactive means the rest.

Experiment [1] can be described thus: NCI Yeast Anticancer Drug Screen. Data for the rad50 strain (AID 155).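 Further: 0% = growth of vehicle-only cultures of the same strain.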 As to conditions: S. cerevisiae rad50 strain growth inhibition, hits give high values. The method in brief: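 DNA repair mutant yeast, compound exposure, growth read-out; inhibition is taken relative to vehicle.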
Experiment [2] in a line: NCI Yeast Anticancer Drug Screen. Data for the mec2-1 strain (AID 157). As to conditions: S. cerevisiae mec2-1 strain, hits give high values. The method, boiled down: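 Each compound was tested on mec2-1 yeast, a strain altered in DNA damage repair or cell cycle control. Growth inhibition is reported relative to vehicle.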
Experiment [3] can be described thus: NCI Yeast Anticancer Drug Screen. Data for the sgs1 mgt1 strain (AID 161).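 Further: 0% = growth of cultures given vehicle only.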 As to conditions: S. cerevisiae sgs1 mgt1 strain, hits give high values. The method, boiled down:
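Genetically altered yeast, compound exposure, growth inhibition relative to vehicle.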

A short description of experiment [4]: NCI Yeast Anticancer Drug Screen. Data for the cln2 rad14 strain (AID 165).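 Further: 0% = growth equal to vehicle treated cultures.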 As to conditions: S. cerevisiae cln2 rad14 strain, hits give high values. The method, boiled down: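 Test compounds were added to cln2 rad14 yeast cultures; inhibition of growth was then determined by comparison with vehicle treatment.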
The nature of experiment [5]: NCI Yeast Anticancer Drug Screen. Data for the bub3 strain (AID 167). The conditions noted are these: S. cerevisiae bub3 mutant strain, hits give high values. The method in brief: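 In this screen, a yeast mutant lacking normal mitotic checkpoint function is challenged with compound. Relative growth versus vehicle gives the inhibition value.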
Experiment [6] can be described thus: NCI Yeast Anticancer Drug Screen. Data for the mlh1 rad18 strain (AID 175). As to conditions: S. cerevisiae mlh1 rad18 strain growth inhibition, hits give high values. The method, boiled down: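 Inhibition values reflect reduced growth of mutant yeast versus vehicle-treated controls following compound exposure; the mutations affect DNA damage repair.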
The mark [7] stands for this setting: at 5.0 µM (retest, dose inferred, filed as 0.5).
[8] abbreviates: at 50.0 µM (retest, dose inferred, filed as 5.0).

As for `CCC[CH2][Sn]([CH2]CCC)([S]/C(C#N)=N/N=C/c1ccc(N(C)C)cc1)[S]/C(C#N)=N/N=C/c1ccc(N(C)C)cc1`, the growth inhibition is 57% in experiment [1] (setting [7]); 98% (active) in experiment [1] (setting [8]); 97% (active) in experiment [1] (at 50.0 µM); 66% in experiment [2] (setting [7]); 98% (active) in experiment [2] (setting [8]); 92.5% (active) in experiment [2] (at 50.0 µM). In addition, the growth inhibition in experiment [3] (setting [7]) is 52%; in experiment [3] (setting [8]), 98% (active); in experiment [3] (at 50.0 µM) it was 95.8% (active); in experiment [4] (setting [7]) it was 40%; in experiment [4] (setting [8]), 94% (active); in experiment [4] (at 50.0 µM), 95% (active). Further, the growth inhibition in experiment [5] (setting [7]) was 64%; in experiment [5] (setting [8]), 99% (active); in experiment [5] (at 50.0 µM), 95.8% (active); in experiment [6] (setting [7]), 72% (active); in experiment [6] (setting [8]) it was 98% (active); in experiment [6] (at 50.0 µM), 95.9% (active).
As to `CCCCNC(C)(C)COC(=O)/C=C/c1ccc(OCCCC)cc1`, the growth inhibition in experiment [1] (setting [7]) was 6%; in experiment [1] (setting [8]), 79% (active); in experiment [1] (at 50.0 µM), 89.2% (active); in experiment [2] (setting [7]), -2%; in experiment [2] (setting [8]), 47%; in experiment [2] (at 50.0 µM), 56.2%. Further, the growth inhibition is 3% in experiment [3] (setting [7]); 86% (active) in experiment [3] (setting [8]); 75.8% (active) in experiment [3] (at 50.0 µM); 3% in experiment [4] (setting [7]); 79% (active) in experiment [4] (setting [8]); 80% (active) in experiment [4] (at 50.0 µM). Besides, the growth inhibition in experiment [5] (setting [7]) is 4%; in experiment [5] (setting [8]) it was 75% (active); in experiment [5] (at 50.0 µM), 86.6% (active); in experiment [6] (setting [7]), 0%; in experiment [6] (setting [8]), 81% (active); in experiment [6] (at 50.0 µM), 89.2% (active).
As to `C[Si](C)(c1ccccc1)C1CC(=O)CC(=O)C1`, the growth inhibition was 41% in experiment [1] (setting [7]); 54% in experiment [1] (setting [8]); 49.9% in experiment [1] (at 50.0 µM); 26% in experiment [2] (setting [7]); 65% in experiment [2] (setting [8]); 55.2% in experiment [2] (at 50.0 µM). Besides, the growth inhibition in experiment [3] (setting [7]) is 47%; in experiment [3] (setting [8]), 50%; in experiment [3] (at 50.0 µM) it was 69.5%; in experiment [4] (setting [7]) it was 29%; in experiment [4] (setting [8]), 39%; in experiment [4] (at 50.0 µM) it was 65.1%. In addition, the growth inhibition was 38% in experiment [5] (setting [7]); 53% in experiment [5] (setting [8]); 56% in experiment [5] (at 50.0 µM); 44% in experiment [6] (setting [7]); 63% in experiment [6] (setting [8]); 48.8% in experiment [6] (at 50.0 µM).
With `CCCC(=O)NC1=C(Cl)C(=O)c2ccccc2C1=O`, the growth inhibition in experiment [1] (setting [7]) is 100% (active); in experiment [1] (setting [8]), 99% (active); in experiment [1] (at 50.0 µM), 91.8% (active); in experiment [2] (setting [7]), 100% (active); in experiment [2] (setting [8]), 100% (active); in experiment [2] (at 50.0 µM) it was 92.5% (active). Moreover, the growth inhibition in experiment [3] (setting [7]) was 100% (active); in experiment [3] (setting [8]) it was 100% (active); in experiment [3] (at 50.0 µM), 92.5% (active); in experiment [4] (setting [7]), 90% (active); in experiment [4] (setting [8]), 99% (active); in experiment [4] (at 50.0 µM), 91.5% (active). Further, the growth inhibition in experiment [5] (setting [7]) is 100% (active); in experiment [5] (setting [8]), 99% (active); in experiment [5] (at 50.0 µM) it was 89.7% (active); in experiment [6] (setting [7]), 101% (active); in experiment [6] (setting [8]) it was 99% (active); in experiment [6] (at 50.0 µM), 87.5% (active).
For the molecule `C=C1C(=O)OC2CC1C(O)C/C(C)=C/CC/C(C)=C/C(O)CC2C` (stereo not given), the growth inhibition is 18% in experiment [1] (setting [7]); 70% (active) in experiment [1] (setting [8]); -4.95% in experiment [1] (at 50.0 µM); 19% in experiment [2] (setting [7]); 84% (active) in experiment [2] (setting [8]); -20.6% in experiment [2] (at 50.0 µM). Besides, the growth inhibition in experiment [3] (setting [7]) is 15%; in experiment [3] (setting [8]), 54%; in experiment [3] (at 50.0 µM), 9.6%; in experiment [4] (setting [7]), 11%; in experiment [4] (setting [8]), 46%; in experiment [4] (at 50.0 µM), -5%. Moreover, the growth inhibition in experiment [5] (setting [7]) is 26%; in experiment [5] (setting [8]), 84% (active); in experiment [5] (at 50.0 µM), -7.7%; in experiment [6] (setting [7]) it was 48%; in experiment [6] (setting [8]) it was 95% (active); in experiment [6] (at 50.0 µM), 83.5% (active).
For the molecule `COc1ccc(OC)c2c(C(=O)O)c(C(C)c3ccccc3)ccc12` (stereo not given), the growth inhibition in experiment [1] (setting [7]) is -1%; in experiment [1] (setting [8]), 70% (active); in experiment [1] (at 50.0 µM), 85.8% (active); in experiment [2] (setting [7]), 3%; in experiment [2] (setting [8]) it was 73% (active); in experiment [2] (at 50.0 µM), 91.2% (active). Moreover, the growth inhibition was 2% in experiment [3] (setting [7]); 64% in experiment [3] (setting [8]); 91.2% (active) in experiment [3] (at 50.0 µM); 1% in experiment [4] (setting [7]); 74% (active) in experiment [4] (setting [8]); 96.2% (active) in experiment [4] (at 50.0 µM). In addition, the growth inhibition is -6% in experiment [5] (setting [7]); 65% in experiment [5] (setting [8]); 81.7% (active) in experiment [5] (at 50.0 µM); 3% in experiment [6] (setting [7]); 75% (active) in experiment [6] (setting [8]); 92.3% (active) in experiment [6] (at 50.0 µM).
Consider `COc1ccc(C(=O)C(CN2CCCC2)CN2CCCC2)cc1`, for which the growth inhibition is -1% in experiment [1] (setting [7]); 75% (active) in experiment [1] (setting [8]); 47.6% in experiment [1] (at 50.0 µM); 4% in experiment [2] (setting [7]); 88% (active) in experiment [2] (setting [8]); 88.1% (active) in experiment [2] (at 50.0 µM). Moreover, the growth inhibition in experiment [3] (setting [7]) was -5%; in experiment [3] (setting [8]) it was 82% (active); in experiment [3] (at 50.0 µM), 44%; in experiment [4] (setting [7]), 2%; in experiment [4] (setting [8]), 54%; in experiment [4] (at 50.0 µM) it was 7.4%. The growth inhibition in experiment [5] (setting [7]) is -5%; in experiment [5] (setting [8]) it was 81% (active); in experiment [5] (at 50.0 µM), 59.5%; in experiment [6] (setting [7]), 3%; in experiment [6] (setting [8]), 79% (active); in experiment [6] (at 50.0 µM) it was 69.3%.
For `CCOC(=O)CCC(NC(=O)c1ccc(NC(OC)c2nc3cc(C(F)(F)F)ccc3nc2-c2ccccc2)cc1)C(=O)OCC` (stereo not given), the growth inhibition in experiment [1] (setting [7]) was 88% (active); in experiment [1] (setting [8]), 88% (active); in experiment [1] (at 50.0 µM), 92.8% (active); in experiment [2] (setting [7]), 78% (active); in experiment [2] (setting [8]), 78% (active); in experiment [2] (at 50.0 µM) it was 93.2% (active). The growth inhibition in experiment [3] (setting [7]) was 90% (active); in experiment [3] (setting [8]), 90% (active); in experiment [3] (at 50.0 µM) it was 93.8% (active); in experiment [4] (setting [7]), 80% (active); in experiment [4] (setting [8]), 80% (active); in experiment [4] (at 50.0 µM), 92.7% (active). For the same molecule, the growth inhibition is 84% (active) in experiment [5] (setting [7]); 84% (active) in experiment [5] (setting [8]); 91.8% (active) in experiment [5] (at 50.0 µM); 92% (active) in experiment [6] (setting [7]); 92% (active) in experiment [6] (setting [8]); 91.9% (active) in experiment [6] (at 50.0 µM).
Turning to `CCCN=Cc1cnc(C#N)c(N)n1`, the growth inhibition in experiment [1] (setting [7]) is 4%; in experiment [1] (setting [8]), 4%; in experiment [1] (at 50.0 µM) it was 19%; in experiment [2] (setting [7]) it was 4%; in experiment [2] (setting [8]) it was 0%; in experiment [2] (at 50.0 µM), -3.9%. Also, the growth inhibition in experiment [3] (setting [7]) was -1%; in experiment [3] (setting [8]), 4%; in experiment [3] (at 50.0 µM), 4.6%; in experiment [4] (setting [7]), 1%; in experiment [4] (setting [8]) it was 1%; in experiment [4] (at 50.0 µM), 71.5% (active). Also, the growth inhibition is -2% in experiment [5] (setting [7]); -1% in experiment [5] (setting [8]); 17.3% in experiment [5] (at 50.0 µM); 11% in experiment [6] (setting [7]); 2% in experiment [6] (setting [8]); 32.5% in experiment [6] (at 50.0 µM).
As for `CCc1cc2c([nH]c3ccccc32)c(C)c1CCN(C)C`, the growth inhibition in experiment [1] (setting [7]) is -1%; in experiment [1] (setting [8]), 23%; in experiment [1] (at 50.0 µM), 35.1%; in experiment [2] (setting [7]), 4%; in experiment [2] (setting [8]), 23%; in experiment [2] (at 50.0 µM), 3.65%. Moreover, the growth inhibition in experiment [3] (setting [7]) was 3%; in experiment [3] (setting [8]), 46%; in experiment [3] (at 50.0 µM), 1.45%; in experiment [4] (setting [7]) it was -11%; in experiment [4] (setting [8]), 24%; in experiment [4] (at 50.0 µM) it was -14.6%. In addition, the growth inhibition in experiment [5] (setting [7]) was -9%; in experiment [5] (setting [8]), -5%; in experiment [5] (at 50.0 µM), 12.6%; in experiment [6] (setting [7]), -5%; in experiment [6] (setting [8]), 43%; in experiment [6] (at 50.0 µM) it was 69.8%.
